The structures appear in SMILES notation. Where “and” joins values, the source holds several entries; their conditions need not be identical. Equal entries are not always repeated. Inconclusive results are not listed. Calls of active or inactive are those of the source. How the source made its calls, unless noted: active means hit-call score of the fitted dose curve at least 0.9, where 1 is the maximum; inactive means score below 0.9.

Tested on in one experiment: not listed separately
Nature of the experiment: IUF_NPC2-5_cell_number_120hr: Cell Number Assessment at 120 hours in the Leibniz Research Institute for Environmental Medicine (IUF) Neural Progenitor Cell Migration and Differentiation Assay (NPC2-5) (AID 2284308).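 Further: count of Hoechst-stained nuclei in migration zone around plated human neural progenitor spheres.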
Settings: not given
Summed up: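 Hoechst-stained nuclei within the migration area were counted by automated high content imaging after 120 h. Single hNPC spheres differentiated on poly-D-lysine/laminin in DMEM/F12 (3:1) with 1% N2, compound present throughout, DMSO ≤0.1%.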
For `N[C@@H](CCC(=O)O)C(=O)O`, the call was inactive.
Regarding `CCCCC(CC)COC(=O)COc1ccc(Cl)cc1C` (centres undefined), the compound was classed as inactive.
Take `c1ccc2scnc2c1`: the call was inactive.
Take `CC(C)Cc1ccc(C(C)C(=O)O)cc1` (centres undefined): the compound was called inactive.

Tested on in a further experiment: not listed separately
Nature of the experiment: IUF_NPC2-5_viability_120hr: Viability Assessment at 120 hours in the Leibniz Research Institute for Environmental Medicine (IUF) Neural Progenitor Cell Migration and Differentiation Assay (NPC2-5) (AID 2284312).
Settings: not given
Summed up: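 Human fetal (GW 16-19) neural progenitor spheres of 0.3 mm were plated on poly-D-lysine/laminin in N2 differentiation medium and exposed from day 0 for 120 h, with half-medium refresh at day 3. Viability was read as alamar blue resazurin-to-resorufin fluorescence against DMSO.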
In the case of `N[C@@H](CCC(=O)O)C(=O)O`, the outcome was inactive.
Still for that read-out and setting: under `CCCCC(CC)COC(=O)COc1ccc(Cl)cc1C` (centres undefined) stands “inactive”; under `c1ccc2scnc2c1`, “inactive”.
`CC(C)Cc1ccc(C(C)C(=O)O)cc1` (centres undefined): the compound was classed as inactive.

The next experiment deals with IYD (gene 389434). In words: CCTE_GLTED_hIYD: CCTE's human Iodotyrosine Deiodinase (xIYD) Inhibition Assay, Great Lakes Toxicology and Ecology Division (GLTED) Lab (AID 2284317; active means hit-call score of the fitted dose curve at least 0.9, where 1 is the maximum;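 further: cell-free human IYD enzyme made in baculovirus insect cells; iodide freed from monoiodotyrosine measured by cerium arsenite color change at 420 nm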).
Settings: not given
An outline of the steps: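 Human IYD expressed in a baculovirus-insect cell system was incubated 3 h with monoiodotyrosine and test chemical. Released iodide, separated on Dowex columns, was quantified by the Sandell-Kolthoff reaction at 420 nm; plates were normalized to MNT and DMSO/NaOH controls.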
`CCCCCCCCOC(=O)c1ccc(O)cc1`: the AC50 is 39.6 µM (active).
Take `O=C1OC2(c3ccc(O)cc3Oc3cc(O)ccc32)c2ccccc21`: the result was inactive.
As for `CC/C(=C(\c1ccccc1)c1ccc(OCCN(C)C)cc1)c1ccccc1`, the AC50 is 55.8 µM (active) and 31.5 µM (active).
Consider `CCCCCCCCCCCCN1CCOCC1`, for which the AC50 is 51 µM (active).
In the case of `CCCCCCCCCCCCOCCOS(=O)(=O)O`, the AC50 was 76.7 µM (active).

Tested on in another experiment: not listed separately
Nature of the experiment: CCTE_Mundy_HCI_iCellGluta_NOG_NeuriteLength: CCTE's Neurite Outgrowth Assay in iCellGluta cells for Neurite Length, Mundy Lab (AID 2284318; active means hit-call score of the fitted dose curve at least 0.9, where 1 is the maximum).
Settings: not given
An outline of the steps:
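Automated high-content imaging of betaIII-tubulin (Alexa Fluor-488) and Hoechst-stained cells gave neurite length, normalized to the DMSO baseline.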
On to `N[C@@H](CCC(=O)O)C(=O)O`, for which the outcome was inactive.
As for `N#CCCNCCC#N`, the outcome was inactive.
As to `CCCCC(CC)COC(=O)COc1ccc(Cl)cc1C` (centres undefined), the AC50 was 33.4 µM (active).
Turning to `c1ccc2scnc2c1`, the call was inactive.
For `CC(C)Cc1ccc(C(C)C(=O)O)cc1` (centres undefined), the AC50 was 15 µM (active).

Tested on in another experiment: not listed separately
Nature of the experiment: CCTE_Deisenroth_5AR_NBTE_donor: CCTE's 5alpha-reductase NanoBRET Target Engagement Assay […], Deisenroth Lab (AID 2284319). As to conditions: actives raise or lower the signal. Summed up:
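Donor NanoLuc luminescence at 460-20 nm is the read-out, serving artifact detection. Transiently expressed SRD5A2-NanoLuc in HEK293T; 5 h total chemical exposure, testosterone tracer added for the final 2 h; fitting bidirectional relative to DMSO baseline.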
`O=C1OC2(c3ccc(O)cc3Oc3cc(O)ccc32)c2ccccc21`: the AC50 is 3.88 µM (active).
In the case of `CC/C(=C(\c1ccccc1)c1ccc(OCCN(C)C)cc1)c1ccccc1`, the AC50 was 67.4 µM (active).
In the case of `CCCCCCCCCCCCN1CCOCC1`, the call was inactive.
Turning to `CC(=O)C1=C(C)[C@@H]2C[C@@]3(C1)[C@H](C)CC[C@H]3C2(C)C`, the outcome was inactive.
In the case of `O=C(c1ccc(OCCN2CCCCC2)cc1)c1c(-c2ccc(O)cc2)sc2cc(O)ccc12`, the AC50 is 50 µM (active).
In the case of `O=S(=O)(O)c1cc(S(=O)(=O)O)c2c(N=Nc3ccccc3)c(O)ccc2c1`, the compound was called inactive.
Turning to `CCCCCCCCCCCCOCCOS(=O)(=O)O`, the AC50 was 79 µM (active).
As to `CCCO[Si](OCCC)(OCCC)OCCC`, the result was inactive.

The next experiment relates to TTR (gene 7276). In words: CCTE_GLTED_hTTR_0.5uM: CCTE's human Transthyretin (hTTR) Inhibition Assay, with 0.5uM TTR, Great Lakes Toxicology and Ecology Division (GLTED) Lab (AID 2284320).
Settings: not given
Summed up: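 Cell-free displacement assay in which human TTR at 0.5 uM was incubated with test chemical for 2 h. Displacement of the ANSA probe was read by fluorescence at 380 nm excitation/475 nm emission. Loss of signal was fitted in the positive direction versus DMSO.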
As for `O=C(O)C(F)(F)C(F)(F)C(F)(F)C(F)(F)C(F)(F)C(F)(F)C(F)(F)C(F)F`, the AC50 was 0.53 µM (active).
On the same count and under the same terms, next, `O=C(O)C(F)(F)OC(F)(F)C(F)(F)OC(F)(F)C(F)(F)C(F)(F)C(F)(F)F`: 0.712 µM (active); `O=S(=O)(O)C(F)(F)C(F)(F)OC(F)(F)C(F)(F)F`: 2.14 µM (active).

Tested on in another experiment: not listed separately
Nature of the experiment: CCTE_Deisenroth_5AR_NBTE_acceptor: CCTE's 5alpha-reductase NanoBRET Target Engagement Assay - Autofluorescence Screen, Deisenroth Lab (AID 2284321).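 Further: compound fluorescence in the acceptor channel under 460 nm excitation flags autofluorescence artifacts.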 As to conditions: actives raise or lower the signal. An outline of the steps:
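Autofluorescence check: ToxCast chemicals, nominal 100 uM, excitation 460 nm, n=3 runs. Acceptor fluorescence endpoint, bidirectional fit relative to DMSO. Parent assay in HEK293T, 5 h post-dose.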
Regarding `O=C1OC2(c3ccc(O)cc3Oc3cc(O)ccc32)c2ccccc21`, the compound was called inactive.
In the case of `CC/C(=C(\c1ccccc1)c1ccc(OCCN(C)C)cc1)c1ccccc1`, the AC50 was 64 µM (active).
As for `CCCCCCCCCCCCN1CCOCC1`, the call was inactive.
For `CC(=O)C1=C(C)[C@@H]2C[C@@]3(C1)[C@H](C)CC[C@H]3C2(C)C`, the compound was classed as inactive.
For the compound `O=C(c1ccc(OCCN2CCCCC2)cc1)c1c(-c2ccc(O)cc2)sc2cc(O)ccc12`, the AC50 is 50 µM (active).
Regarding `O=S(=O)(O)c1cc(S(=O)(=O)O)c2c(N=Nc3ccccc3)c(O)ccc2c1`, the compound was called inactive.
With `CCCCCCCCCCCCOCCOS(=O)(=O)O`, the AC50 is 78.4 µM (active).
For `CCCO[Si](OCCC)(OCCC)OCCC`, the outcome was inactive.

Another experiment deals with SRD5A2 (gene 6716). Nature of the experiment: CCTE_Deisenroth_5AR_NBTE_ratio: CCTE's 5alpha-reductase NanoBRET Target Engagement Assay - Ratio, Deisenroth Lab (AID 2284322). As to conditions: actives raise or lower the signal. An outline of the steps:
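Reverse-transfect HEK293T with pNLF1-C-SRD5A2, express 20 h. Pre-incubate cells with chemical 3 h (8-point series, 10 nM - 29.9 uM, duplicate). Add testosterone tracer, 2 h more. Add substrate/inhibitor, read donor and acceptor emission.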
Consider `O=C1OC2(c3ccc(O)cc3Oc3cc(O)ccc32)c2ccccc21`, for which the AC50 was 10.3 µM (active).
For `CC/C(=C(\c1ccccc1)c1ccc(OCCN(C)C)cc1)c1ccccc1`, the AC50 was 76.6 µM (active).
In the case of `CCCCCCCCCCCCN1CCOCC1`, the outcome was inactive.
For `CC(=O)C1=C(C)[C@@H]2C[C@@]3(C1)[C@H](C)CC[C@H]3C2(C)C`, the outcome was inactive.
With `O=C(c1ccc(OCCN2CCCCC2)cc1)c1c(-c2ccc(O)cc2)sc2cc(O)ccc12`, the AC50 was 19.1 µM (active).
The same measure, in the same setting: next, `O=S(=O)(O)c1cc(S(=O)(=O)O)c2c(N=Nc3ccccc3)c(O)ccc2c1`: 10.9 µM (active); `CCCCCCCCCCCCOCCOS(=O)(=O)O`: 79.1 µM (active).
Take `CCCO[Si](OCCC)(OCCC)OCCC`: the outcome was inactive.

Tested on in another experiment: not listed separately
In words: TAMU_PeakParms_SingleDonor1434_Asystole: Texas A&M University (TAMU) 1.5-hr Human Induced Pluripotent Stem Cell (iPSC)-derived Cardiomyocytes Calcium (Ca+2) Flux Assay for Cardiotoxicity: Asystole (quiescence of beating) (AID 2284328; active means hit-call score of the fitted dose curve at least 0.9, where 1 is the maximum).
Settings: not given
An outline of the steps:
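Human iPSC-derived cardiomyocytes (donor 1434) were exposed to 0.2, 1, 10 and 100 uM compound in 0.5% DMSO for 90 min at 37C. Ca2+-dye fluorescence gave average peak frequency; POD is EC95, a 95% beat-rate drop versus DMSO.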
In the case of `CC/C(=C(\c1ccccc1)c1ccc(OCCN(C)C)cc1)c1ccccc1`, the outcome was inactive.
As for `N#CCCNCCC#N`, the outcome was inactive.
Take `CNC(=C[N+](=O)[O-])NCCSCc1ccc(CN(C)C)o1`: the outcome was inactive.

Tested on in another experiment: not listed separately
In words: IUF_NPC1_cytotoxicity_72hr: Cytotoxicity Assessment at 72 hours in the Leibniz Research Institute for Environmental Medicine (IUF) Neural Progenitor Cell Proliferation Assay (NPC1) (AID 2284332; active means hit-call score of the fitted dose curve at least 0.9, where 1 is the maximum;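 further: rising LDH signal means more cytotoxicity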).
Settings: not given
An outline of the steps: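 Single human fetal cortex neural progenitor spheres (GW 16-19, 0.25-0.35 mm) in EGF/FGF proliferation medium were exposed to compound for 72 h at 37C without renewal. Medium LDH release was read as resorufin fluorescence and fitted as gain-of-signal.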
For `N[C@@H](CCC(=O)O)C(=O)O`, the compound was called inactive.
As for `CCCCC(CC)COC(=O)COc1ccc(Cl)cc1C` (centres undefined), the result was inactive.
As for `c1ccc2scnc2c1`, the compound was called inactive.
For `CC(C)Cc1ccc(C(C)C(=O)O)cc1` (centres undefined), the compound was called inactive.

Tested on in the next experiment: not listed separately
In words: CCTE_Mundy_HCI_iCellGluta_NOG_NeuronCount: CCTE's Neurite Outgrowth Assay in iCellGluta cells for Neuron Count, Mundy Lab (AID 2284340; active means hit-call score of the fitted dose curve at least 0.9, where 1 is the maximum;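 further: cells fixed about 48 h after compound addition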).
Settings: not given
Summed up: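 Neuron count read by automated high-content imaging of Hoechst 33342 and betaIII-tubulin/Alexa Fluor-488 labelling in human iPSC glutamatergic neurons. Activity fitted relative to DMSO.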
For `N[C@@H](CCC(=O)O)C(=O)O`, the outcome was inactive.
For the compound `N#CCCNCCC#N`, the compound was called inactive.
With `CCCCC(CC)COC(=O)COc1ccc(Cl)cc1C` (centres undefined), the AC50 is 39 µM (active).
`c1ccc2scnc2c1`: the result was inactive.
Turning to `CC(C)Cc1ccc(C(C)C(=O)O)cc1` (centres undefined), the compound was called inactive.

Tested on in another experiment: not listed separately
In words: CCTE_Mundy_HCI_iCellGluta_NOG_NeuriteCount: CCTE's Neurite Outgrowth Assay in iCellGluta cells for Neurite Count, Mundy Lab (AID 2284342; active means hit-call score of the fitted dose curve at least 0.9, where 1 is the maximum;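 further: chemical exposure about 48 hours starting 2 hours after plating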).
Settings: not given
`N[C@@H](CCC(=O)O)C(=O)O`: the outcome was inactive.
For the compound `N#CCCNCCC#N`, the compound was classed as inactive.
As for `CCCCC(CC)COC(=O)COc1ccc(Cl)cc1C` (centres undefined), the AC50 is 32.2 µM (active).
On to `c1ccc2scnc2c1`, for which the compound was classed as inactive.
Turning to `CC(C)Cc1ccc(C(C)C(=O)O)cc1` (centres undefined), the compound was classed as inactive.

A further experiment deals with SERPINA7 (gene 6906). In words: CCTE_GLTED_hTBG: CCTE's human Thyroxine-binding Globulin (TBG) Inhibition Assay, Great Lakes Toxicology and Ecology Division (GLTED) Lab (AID 2284343; active means hit-call score of the fitted dose curve at least 0.9, where 1 is the maximum;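 further: active chemicals lower fluorescence versus DMSO baseline by displacing probe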).
Settings: not given
Summed up: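 Cell-free binding assay in which human TBG is incubated with test chemical for 2 hours and displacement of the fluorescent probe ANSA is read at 380 nm excitation/475 nm emission. Activity is fitted against DMSO as the negative control.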
As to `CCCCCCCCOC(=O)c1ccc(O)cc1`, the AC50 was 7.24 µM (active).
As to `O=c1cc(-c2ccc(O)cc2)oc2cc(O)cc(O)c12`, the AC50 is 38.2 µM (active).
With `O=C(O)c1ccccc1O`, the AC50 is 50 µM (active).
As to `O=C(O)C(F)(F)C(F)(F)C(F)(F)C(F)(F)C(F)(F)C(F)(F)C(F)(F)C(F)F`, the AC50 is 73.1 µM (active).
Turning to `CCCCCCOc1ccc(O)cc1`, the AC50 is 33.7 µM (active).
Turning to `O=S(=O)(O)c1cc(S(=O)(=O)O)c2c(N=Nc3ccccc3)c(O)ccc2c1`, the AC50 was 33.9 µM (active).
Turning to `CCCCCCCCCCCCOCCOS(=O)(=O)O`, the AC50 is 50 µM (active).

The record behind these values is PubChem BioAssay (EPA / NIEHS).
